# Laboratory results as given in article PMC7862700, “An all-to-all approach to the identification of sequence-specific readers for epigenetic DNA modifications on cytosine”.
# What was measured:
# Experiment in all cases: DAPPL (digital affinity profiling via proximity ligation, sequencing); 10 mM Tris-HCl pH 7.5, 50 mM NaCl, 1 mM DTT, 4% glycerol, room temperature, 30 min; GST-TFs on glutathione beads, 16-mer random dsDNA library, 0.1% formaldehyde crosslink after washing; high values mean tight binding
# FEV = biological target: T1, FEV (Homo sapiens, UniProt Q99581 1-238); settings: protein: recombinant; tags: N-terminal GST; dsDNA, one strand shown
# T1 sequence: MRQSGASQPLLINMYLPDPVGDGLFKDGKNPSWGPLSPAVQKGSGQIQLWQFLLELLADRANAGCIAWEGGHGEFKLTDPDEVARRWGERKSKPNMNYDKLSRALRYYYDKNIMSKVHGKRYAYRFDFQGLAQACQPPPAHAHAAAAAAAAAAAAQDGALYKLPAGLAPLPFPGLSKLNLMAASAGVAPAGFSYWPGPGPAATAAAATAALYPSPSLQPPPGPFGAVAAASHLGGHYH
# Method in brief: (§1)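 Yeast served to express human transcription factors as GST fusions, which were then captured on glutathione beads and labelled with DNA barcodes. Pooled with a tag-only sample, they were incubated with 200 nmole of a 16-mer random double-stranded DNA library for 30 min at room temperature in Tris/NaCl/DTT/glycerol buffer, washed, crosslinked with 0.1% formaldehyde, ligated by proximity, amplified by PCR and sequenced. Dividing each hexamer's read frequency for a factor by its frequency for the tag-only sample gives the binding signal.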
# ETV5 = ETV5 (Homo sapiens, UniProt P41161 1-510); settings: protein: recombinant; tags: N-terminal GST; dsDNA, one strand shown
# ETV5, sequence (P41161 whole entry): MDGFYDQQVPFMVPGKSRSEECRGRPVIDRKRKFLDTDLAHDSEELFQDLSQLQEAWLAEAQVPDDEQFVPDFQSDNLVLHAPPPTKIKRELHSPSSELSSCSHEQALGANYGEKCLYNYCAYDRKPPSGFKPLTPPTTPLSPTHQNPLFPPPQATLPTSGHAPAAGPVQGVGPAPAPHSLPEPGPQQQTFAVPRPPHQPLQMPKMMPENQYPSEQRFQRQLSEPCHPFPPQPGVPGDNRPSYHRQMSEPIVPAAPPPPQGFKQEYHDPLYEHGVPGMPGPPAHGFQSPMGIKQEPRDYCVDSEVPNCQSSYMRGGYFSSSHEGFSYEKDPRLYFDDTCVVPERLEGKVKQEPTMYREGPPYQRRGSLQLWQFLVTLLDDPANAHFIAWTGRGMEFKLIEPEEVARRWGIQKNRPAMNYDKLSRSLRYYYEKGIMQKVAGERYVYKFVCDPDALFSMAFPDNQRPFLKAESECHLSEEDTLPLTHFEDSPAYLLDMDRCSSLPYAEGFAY
# Method in brief: as §1
# HSF1 = HSF1 (Homo sapiens, UniProt Q00613 1-529); settings: protein: recombinant; tags: N-terminal GST; chain copies: 3; dsDNA, one strand shown
# HSF1, sequence (Q00613 whole entry): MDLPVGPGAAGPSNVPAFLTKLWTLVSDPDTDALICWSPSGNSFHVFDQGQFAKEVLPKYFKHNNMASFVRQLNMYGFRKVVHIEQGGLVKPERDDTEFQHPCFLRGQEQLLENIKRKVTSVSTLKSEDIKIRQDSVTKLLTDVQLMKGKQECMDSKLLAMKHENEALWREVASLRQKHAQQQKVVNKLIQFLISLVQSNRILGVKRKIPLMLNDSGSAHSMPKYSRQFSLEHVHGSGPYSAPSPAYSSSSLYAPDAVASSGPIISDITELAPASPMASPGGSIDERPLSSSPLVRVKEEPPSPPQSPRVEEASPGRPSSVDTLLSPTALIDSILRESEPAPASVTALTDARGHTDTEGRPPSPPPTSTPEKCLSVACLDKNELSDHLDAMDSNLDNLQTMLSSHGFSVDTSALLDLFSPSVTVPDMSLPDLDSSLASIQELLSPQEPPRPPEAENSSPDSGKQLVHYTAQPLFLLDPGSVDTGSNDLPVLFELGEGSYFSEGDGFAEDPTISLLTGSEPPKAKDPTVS
# Method in brief: as §1
# SPIC = biological target: T2, SPIC (Homo sapiens, UniProt Q8N5J4 1-248); settings: protein: recombinant; tags: N-terminal GST; dsDNA, one strand shown
# T2 sequence: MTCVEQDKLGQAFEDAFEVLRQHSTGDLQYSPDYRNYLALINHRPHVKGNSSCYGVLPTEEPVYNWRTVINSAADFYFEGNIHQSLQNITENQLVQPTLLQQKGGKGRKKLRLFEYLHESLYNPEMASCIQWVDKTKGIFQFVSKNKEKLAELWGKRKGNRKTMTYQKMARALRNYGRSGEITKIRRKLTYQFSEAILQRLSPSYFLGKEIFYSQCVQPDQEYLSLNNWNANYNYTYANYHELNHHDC
# Method in brief: as §1
# ELF4 = ELF4 (Homo sapiens, UniProt Q99607 1-663); settings: protein: recombinant; tags: N-terminal GST; dsDNA, one strand shown
# ELF4, sequence (Q99607 whole entry): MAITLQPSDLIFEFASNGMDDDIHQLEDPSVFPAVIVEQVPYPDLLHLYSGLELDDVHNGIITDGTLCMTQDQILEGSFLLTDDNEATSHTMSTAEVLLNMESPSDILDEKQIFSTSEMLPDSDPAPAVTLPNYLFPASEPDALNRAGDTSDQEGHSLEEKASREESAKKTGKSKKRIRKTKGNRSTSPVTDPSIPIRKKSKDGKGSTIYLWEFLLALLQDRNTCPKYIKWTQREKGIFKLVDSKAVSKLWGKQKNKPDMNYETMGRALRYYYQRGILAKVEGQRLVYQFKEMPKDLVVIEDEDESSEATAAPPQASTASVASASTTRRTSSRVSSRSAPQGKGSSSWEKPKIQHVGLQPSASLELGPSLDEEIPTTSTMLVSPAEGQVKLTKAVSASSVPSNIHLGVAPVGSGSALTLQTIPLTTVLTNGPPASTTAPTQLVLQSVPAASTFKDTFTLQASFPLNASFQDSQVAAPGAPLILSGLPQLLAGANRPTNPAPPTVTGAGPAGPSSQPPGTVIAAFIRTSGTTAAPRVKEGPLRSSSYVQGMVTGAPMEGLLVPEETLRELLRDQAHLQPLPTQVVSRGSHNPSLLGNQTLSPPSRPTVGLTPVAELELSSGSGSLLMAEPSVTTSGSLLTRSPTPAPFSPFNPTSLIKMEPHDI
# Method in brief: as §1
# ELK4 = biological target: T3, ELK4 (Homo sapiens, UniProt P28324-2 1-405); settings: protein: recombinant; tags: N-terminal GST; dsDNA, one strand shown
# T3 sequence: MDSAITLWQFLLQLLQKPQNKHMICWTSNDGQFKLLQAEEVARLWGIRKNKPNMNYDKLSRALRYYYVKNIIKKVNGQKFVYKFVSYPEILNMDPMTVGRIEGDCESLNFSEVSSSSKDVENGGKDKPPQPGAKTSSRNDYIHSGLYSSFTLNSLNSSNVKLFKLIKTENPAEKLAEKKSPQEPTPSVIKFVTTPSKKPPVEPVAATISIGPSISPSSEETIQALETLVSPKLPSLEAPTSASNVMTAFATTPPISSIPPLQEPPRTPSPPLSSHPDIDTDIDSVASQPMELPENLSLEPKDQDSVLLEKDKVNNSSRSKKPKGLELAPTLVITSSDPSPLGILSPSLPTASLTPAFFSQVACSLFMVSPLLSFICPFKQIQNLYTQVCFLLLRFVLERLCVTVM
# Method in brief: as §1
# ETV2 = biological target: T4, ETV2 (Homo sapiens, UniProt O00321 1-342); settings: protein: recombinant; tags: N-terminal GST; dsDNA, one strand shown
# T4 sequence: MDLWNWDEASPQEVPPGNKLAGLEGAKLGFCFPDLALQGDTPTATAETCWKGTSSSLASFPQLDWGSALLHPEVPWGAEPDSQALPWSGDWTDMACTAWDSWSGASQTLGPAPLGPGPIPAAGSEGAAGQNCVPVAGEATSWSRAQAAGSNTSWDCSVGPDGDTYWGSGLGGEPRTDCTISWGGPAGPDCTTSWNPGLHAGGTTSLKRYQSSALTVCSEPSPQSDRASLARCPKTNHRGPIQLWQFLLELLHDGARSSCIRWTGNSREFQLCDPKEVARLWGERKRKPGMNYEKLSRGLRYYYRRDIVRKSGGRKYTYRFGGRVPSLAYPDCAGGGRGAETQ
# Method in brief: as §1
# ELF3 = biological target: T5, ELF3 (Homo sapiens, UniProt P78545 1-371); settings: protein: recombinant; tags: N-terminal GST; dsDNA, one strand shown
# T5 sequence: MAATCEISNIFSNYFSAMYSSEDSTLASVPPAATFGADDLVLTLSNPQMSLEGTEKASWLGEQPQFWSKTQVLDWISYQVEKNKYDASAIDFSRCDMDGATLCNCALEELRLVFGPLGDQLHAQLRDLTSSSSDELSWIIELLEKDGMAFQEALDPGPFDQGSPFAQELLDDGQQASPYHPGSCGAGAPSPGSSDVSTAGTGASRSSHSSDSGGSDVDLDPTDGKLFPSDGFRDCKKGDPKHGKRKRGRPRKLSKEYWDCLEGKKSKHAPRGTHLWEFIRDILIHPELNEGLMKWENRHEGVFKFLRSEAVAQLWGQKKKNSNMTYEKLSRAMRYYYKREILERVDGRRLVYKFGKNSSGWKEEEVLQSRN
# Method in brief: as §1
# CRX = CRX (Homo sapiens, UniProt O43186 1-299); settings: protein: recombinant; tags: N-terminal GST; dsDNA, one strand shown
# CRX, sequence (O43186 whole entry): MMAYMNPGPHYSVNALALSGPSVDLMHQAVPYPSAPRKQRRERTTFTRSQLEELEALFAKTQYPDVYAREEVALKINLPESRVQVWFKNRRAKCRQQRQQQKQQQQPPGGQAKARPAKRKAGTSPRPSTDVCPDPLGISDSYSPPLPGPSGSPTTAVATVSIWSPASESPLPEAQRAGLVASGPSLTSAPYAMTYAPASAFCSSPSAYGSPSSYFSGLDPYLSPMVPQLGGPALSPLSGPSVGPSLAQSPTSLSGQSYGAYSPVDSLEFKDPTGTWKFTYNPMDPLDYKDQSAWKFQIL
# Method in brief: as §1
# ETV1 = ETV1 (Homo sapiens, UniProt P50549 1-477); settings: protein: recombinant; tags: N-terminal GST; dsDNA, one strand shown
# ETV1, sequence (P50549 whole entry): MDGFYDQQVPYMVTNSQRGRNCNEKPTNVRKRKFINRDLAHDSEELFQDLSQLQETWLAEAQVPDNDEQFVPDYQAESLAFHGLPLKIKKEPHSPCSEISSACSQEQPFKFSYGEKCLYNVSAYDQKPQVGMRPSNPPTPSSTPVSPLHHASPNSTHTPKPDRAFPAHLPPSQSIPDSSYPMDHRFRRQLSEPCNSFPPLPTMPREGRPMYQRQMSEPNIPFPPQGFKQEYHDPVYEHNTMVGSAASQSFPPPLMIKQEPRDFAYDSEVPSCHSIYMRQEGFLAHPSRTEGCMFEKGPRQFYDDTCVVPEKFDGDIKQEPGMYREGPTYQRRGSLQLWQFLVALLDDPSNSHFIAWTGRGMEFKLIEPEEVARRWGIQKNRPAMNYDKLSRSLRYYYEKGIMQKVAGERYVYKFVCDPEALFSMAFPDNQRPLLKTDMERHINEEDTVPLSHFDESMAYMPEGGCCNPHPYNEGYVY
# Method in brief: as §1
Sequence,binding signal (FEV),binding signal (ETV5),binding signal (HSF1),binding signal (SPIC),binding signal (ELF4),binding signal (ELK4),binding signal (ETV2),binding signal (ELF3),binding signal (CRX),binding signal (ETV1)
TATGCA,"1.26 fold enrichment (6-mer frequency, TF over GST control)","1.18 fold enrichment (6-mer frequency, TF over GST control)","1.1 fold enrichment (6-mer frequency, TF over GST control)","1.24 fold enrichment (6-mer frequency, TF over GST control)","1.27 fold enrichment (6-mer frequency, TF over GST control)","1.37 fold enrichment (6-mer frequency, TF over GST control)","1.37 fold enrichment (6-mer frequency, TF over GST control)","1.25 fold enrichment (6-mer frequency, TF over GST control)","1.22 fold enrichment (6-mer frequency, TF over GST control)","1.19 fold enrichment (6-mer frequency, TF over GST control)"
TACTGC,"1.24 fold enrichment (6-mer frequency, TF over GST control)","1.32 fold enrichment (6-mer frequency, TF over GST control)","1.1 fold enrichment (6-mer frequency, TF over GST control)","1.29 fold enrichment (6-mer frequency, TF over GST control)","1.22 fold enrichment (6-mer frequency, TF over GST control)","1.17 fold enrichment (6-mer frequency, TF over GST control)","1.09 fold enrichment (6-mer frequency, TF over GST control)","1.34 fold enrichment (6-mer frequency, TF over GST control)","1.17 fold enrichment (6-mer frequency, TF over GST control)","1.08 fold enrichment (6-mer frequency, TF over GST control)"
TCTGGG,"1.13 fold enrichment (6-mer frequency, TF over GST control)","1.13 fold enrichment (6-mer frequency, TF over GST control)","1.4 fold enrichment (6-mer frequency, TF over GST control)","1.11 fold enrichment (6-mer frequency, TF over GST control)","1.08 fold enrichment (6-mer frequency, TF over GST control)","1.22 fold enrichment (6-mer frequency, TF over GST control)","1.19 fold enrichment (6-mer frequency, TF over GST control)","1.12 fold enrichment (6-mer frequency, TF over GST control)","1.1 fold enrichment (6-mer frequency, TF over GST control)","1.04 fold enrichment (6-mer frequency, TF over GST control)"
CATGCT,"1.22 fold enrichment (6-mer frequency, TF over GST control)","1.13 fold enrichment (6-mer frequency, TF over GST control)","1.13 fold enrichment (6-mer frequency, TF over GST control)","1.34 fold enrichment (6-mer frequency, TF over GST control)","1.15 fold enrichment (6-mer frequency, TF over GST control)","1.3 fold enrichment (6-mer frequency, TF over GST control)","1.35 fold enrichment (6-mer frequency, TF over GST control)","1.27 fold enrichment (6-mer frequency, TF over GST control)","1.1 fold enrichment (6-mer frequency, TF over GST control)","1.19 fold enrichment (6-mer frequency, TF over GST control)"
TAAGCT,"1.08 fold enrichment (6-mer frequency, TF over GST control)","1.16 fold enrichment (6-mer frequency, TF over GST control)","1.91 fold enrichment (6-mer frequency, TF over GST control)","1.24 fold enrichment (6-mer frequency, TF over GST control)","1.18 fold enrichment (6-mer frequency, TF over GST control)","1.21 fold enrichment (6-mer frequency, TF over GST control)","1.19 fold enrichment (6-mer frequency, TF over GST control)","1.32 fold enrichment (6-mer frequency, TF over GST control)","3.23 fold enrichment (6-mer frequency, TF over GST control)","1.23 fold enrichment (6-mer frequency, TF over GST control)"
TTTGTC,"1.19 fold enrichment (6-mer frequency, TF over GST control)","1.15 fold enrichment (6-mer frequency, TF over GST control)","1.11 fold enrichment (6-mer frequency, TF over GST control)","1.16 fold enrichment (6-mer frequency, TF over GST control)","1.18 fold enrichment (6-mer frequency, TF over GST control)","1.23 fold enrichment (6-mer frequency, TF over GST control)","1.16 fold enrichment (6-mer frequency, TF over GST control)","1.27 fold enrichment (6-mer frequency, TF over GST control)","1.29 fold enrichment (6-mer frequency, TF over GST control)","1.14 fold enrichment (6-mer frequency, TF over GST control)"
GTATTC,"1.18 fold enrichment (6-mer frequency, TF over GST control)","1.32 fold enrichment (6-mer frequency, TF over GST control)","1.31 fold enrichment (6-mer frequency, TF over GST control)","1.33 fold enrichment (6-mer frequency, TF over GST control)","1.27 fold enrichment (6-mer frequency, TF over GST control)","1.16 fold enrichment (6-mer frequency, TF over GST control)","1.27 fold enrichment (6-mer frequency, TF over GST control)","1.31 fold enrichment (6-mer frequency, TF over GST control)","1.13 fold enrichment (6-mer frequency, TF over GST control)","1.22 fold enrichment (6-mer frequency, TF over GST control)"
ATACTG,"1.04 fold enrichment (6-mer frequency, TF over GST control)","1.15 fold enrichment (6-mer frequency, TF over GST control)","1.06 fold enrichment (6-mer frequency, TF over GST control)","1.06 fold enrichment (6-mer frequency, TF over GST control)","1.16 fold enrichment (6-mer frequency, TF over GST control)","1.29 fold enrichment (6-mer frequency, TF over GST control)","1.32 fold enrichment (6-mer frequency, TF over GST control)","1.18 fold enrichment (6-mer frequency, TF over GST control)","1.11 fold enrichment (6-mer frequency, TF over GST control)","1.05 fold enrichment (6-mer frequency, TF over GST control)"
